From PubChem BioAssay (NCI)
The panel holds about 83,000 compounds, 20% with a hit somewhere; the sample as a whole holds those more often.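 Each cell line was grown in a 96-well plate and treated with one concentration of compound for 48 hours. Values below 10 were considered active.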 Activity calls are given as the source filed them.

test system: NCI-H226 lung; test: NCI-60 one-dose screen, 48 h (100 = growth as untreated, 0 = no growth, -100 = all killed); conditions: 10 µM unless noted

SMILES | growth
COc1ccc(N=C2CSc3nnc(-c4cc(F)c(Cl)cc4Cl)n3N2)cc1 | 27.9% (inactive)
Nc1c(C(=O)Nc2cccc(Cl)c2)sc2nc3c(cc12)C(=O)CCC3 | 57.9% (inactive)
COc1ccc(CNc2c3ccccc3nc3ccc(OC)cc23)cc1 | 33.8% (inactive)
CCOC(=O)c1cc(C(=O)OCC)c(C)nc1C | 105% (inactive)
NC(=O)N/N=C\c1ccc([N+](=O)[O-])o1 | 101% (inactive)
Cc1ccc(NC(=O)c2sc3nc4c(cc3c2N)C(=O)CCC4)cc1Cl | 102% (inactive)
COc1ccc(-n2c(COc3ccc(F)cc3)n[nH]c2=S)cc1 | 101% (inactive)
COc1ccccc1-[n+]1cc(-c2ccc(-c3ccccc3)cc2)n2c1CCCCC2 | 21.8% (inactive)
Nc1cc(C(=O)O)cc(C(=O)O)c1 | 108% (inactive)
CN(C)c1nc(-c2cccs2)n2nc(-c3ccco3)cc2n1 | 90.2% (inactive)
O=C(Nc1cccc(-n2ccc3c(NC(=O)c4ccccc4)nccc32)c1)c1ccc(N2CCOCC2)c(C(F)(F)F)c1 | 33.5% (inactive)
CNC(=O)c1c(NC(=O)c2ccc(C(C)C)cc2)sc2c1CCC(=O)C2 | -24.5% (active)
CC(CN1CCN(CC(C)Nc2ccnc3cc(Cl)ccc23)CC1)Nc1ccnc2cc(Cl)ccc12 (centres undefined) | 26.6% (inactive)
Cc1c2c(cc3c1[nH]c1ccccc13)C=NCC2 | 93% (inactive)
CC(C)c1ccc2c(c1)CCC1C2CCCC1(C)NCc1ccccc1 (centres undefined) | 103% (inactive)
CC1(C)OC2OC3C(CN)OC(c4ccccc4)OC3C2O1 (centres undefined) | 107% (inactive)
O=C1Nc2ccc(Br)cc2/C1=N/c1nc(-c2ccccc2)cs1 | 75.7% (inactive)
CS(=O)(=O)c1ccc(C(=O)N/N=C/c2ccccc2Cl)cc1 | 97.4% (inactive)
Cc1ccc(Nc2cccc3ccccc23)cc1 | 90.1% (inactive)
CCCCc1nc(Cl)c(C2CC(c3ccc(S(N)(=O)=O)cc3)=NN2c2ccc(C#N)cc2)[nH]1 (centres undefined) | 79.6% (inactive)

SMILES | growth
O/N=C1\c2ccccc2-c2ccc(Br)cc21 | 103% (inactive)
CCN(CC)CCCC(C)Nc1c(-c2ccccc2)cnc2cc(Cl)ccc12 (centres undefined) | 115% (inactive)
OC(COCc1ccccc1)COCc1ccccc1 | 106% (inactive)
O=C(CC(=O)c1cccc(Cl)c1)c1cccc(Cl)c1 | 41.5% (inactive)
O=C1CCCN1C1CCN2CCCc3cccc1c32 (centres undefined) | 111% (inactive)
CC(C)(C)[Si](C)(C)OC1[C@@H](CNC(N)=O)O[C@@H](n2cnc3c(NC(=O)Nc4ccccc4)ncnc32)[C@H]1O[Si](C)(C)C(C)(C)C (some centres undefined) | 75.9% (inactive)
NC(CCC(=O)NC(CS)C(=O)NCC(=O)O)C(=O)O (centres undefined) | 101% (inactive)
C/C(=N\NC(=O)CSc1nc2ccccc2c(=O)n1CCc1ccc(S(N)(=O)=O)cc1)c1ccc(Br)cc1 | 95.2% (inactive)
CC(C)CCSc1nc(Nc2ccccc2)c(C#N)c(-c2ccc(F)cc2)n1 | 90.7% (inactive)
CCOC(=O)C1OC2(CCCC2)OC1C(=O)OCC (centres undefined) | 97.1% (inactive)
CS(=O)(=O)c1ccc(C(=O)N/N=C/c2ccccc2O)cc1 | 55.2% (inactive)
O=C(NCCN1CCCC1)n1cc(-c2ccncc2)c(-c2cc(O)cc(Cl)c2)n1 | 93.9% (inactive)
C[C@@H]1N=C(c2ccc3ccccc3c2)Nc2nc3ccccn3c2C1=O | 64.5% (inactive)
CNCCCn1c2c(c3ccc(Cl)cc3c1=O)C(=O)c1cc(OC)cnc1-2 | 43% (inactive)
CC(=O)Oc1ccccc1C(=O)Nc1ncc([N+](=O)[O-])s1 | 63.5% (inactive)
O=C1/C(=C/c2ccccc2)SC(=Nc2ccccc2)N1Nc1ccccc1 | -40.1% (active)
Oc1c(C(Nc2cccc3ccccc23)c2ccccc2)ccc2cccnc12 (centres undefined) | 50.6% (inactive)
COc1ccc(CC2c3cc(OC)c(OC)cc3CC[N+]2(C)CCC(=O)OCCCCCOC(=O)CC[N+]2(C)CCc3cc(OC)c(OC)cc3C2Cc2ccc(OC)c(OC)c2)cc1OC (centres undefined) | 76.3% (inactive)
CCn1c(Cc2ccccc2Nc2c(Cl)cccc2Cl)nnc1SCC(=O)Nc1ccccc1C(F)(F)F | 82.3% (inactive)
